Screening data from PubChem BioAssay.
An excerpt weighted towards active compounds, which were near 11% of everything screened.
PNC inhibitor: perinucleolar compartment assembly inhibition; PC3M PTB-GFP, PNC prevalence imaging, 16 h; active compounds read low; activity change (PNC), negative = inhibition, % at 10 µM; 140,000 compounds, 3.1% hits;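 active = readout at or below -70, meaning at least 70% loss of cells showing the perinucleolar compartment, a nuclear body marking cancer cells; inconclusive = readout between -30 and a set limit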;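 note: plate controls were DMSO wells for no effect and camptothecin positive control wells for full effect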
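Compounds are pinned in duplicate onto adhered PC3M cells stably expressing GFP-tagged PTB and incubated 16 h at 37 C. Cells are then fixed, nuclei stained with Hoechst, and PNC-positive cells counted.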
HttQ103 aggreg: mutant huntingtin aggregation inhibition; 220,000 compounds, 1.1% hits; PC12 HttQ103-GFP aggregates, Acumen cytometry, 40 h; Potency, µM (doses to about 46.1 µM), inactives show top-dose activity change, negative = inhibition, hits mostly inhibitors; active = well fitted curve in the direction sought with a large enough effect; inconclusive = small, poorly fitted or top-dose-only effect, or another doubt; inactive = no such curve, though single readings can be large; an effect the other way counts as inactive or inconclusive; note: potency is the fitted concentration of half-maximal effect; % is set by controls: 0 for no effect and ±100 for the full control effect; nearly all actives have a fitted effect of over 60% in size
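Steps: seed 1500 PC12 HTTQ103-GFP cells/well; add tebufenozide, 100 nM final; add compound titration; add ATPLite reagent; quantify GFP aggregates by laser scanning cytometry.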
HPGD inh: inhibitors of human 15-hydroxyprostaglandin dehydrogenase (HPGD); purified HPGD, NADH fluorescence kinetic, PGE2 substrate; Potency, µM, without a hit: at the top dose activity change, negative = inhibition, most hits filed as inhibitors; 150,000 compounds, 4.3% hits; AID 894; note: potency is the fitted concentration of half-maximal effect; % is set by controls: 0 for no effect and ±100 for the full control effect
Target sequence (P15428 whole entry, looked up): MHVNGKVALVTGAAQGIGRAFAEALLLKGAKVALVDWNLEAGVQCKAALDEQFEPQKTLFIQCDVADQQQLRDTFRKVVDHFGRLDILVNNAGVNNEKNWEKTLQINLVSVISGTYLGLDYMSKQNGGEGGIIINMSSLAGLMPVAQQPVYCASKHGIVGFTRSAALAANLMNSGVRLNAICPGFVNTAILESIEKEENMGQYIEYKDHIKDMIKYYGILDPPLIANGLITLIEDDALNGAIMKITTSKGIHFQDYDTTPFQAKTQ
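20 nM HPGD preincubated 15 min at room temperature with compound in 50 mM Tris-HCl pH 8, 0.01% Tween 20. Started with 1 mM NAD+ and 30 uM prostaglandin E2; NADH fluorescence (360/450 nm) read 5 times over 30-s intervals, last minus first.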
HTT cytoprotect: Huntington cell model cytoprotection by ATP luminescence; AID 1471; Potency, µM (top dose mostly 56.4 µM), for inactives: cytoprotection (ATP increase), most hits filed as activators; PC12 HTT-Q103 induced, cytoprotection, ATP luminescence, 40 h; 230,000 compounds, 0.14% hits; active = well fitted curve in the direction sought with a large enough effect; inconclusive = small, poorly fitted or top-dose-only effect, or another doubt; inactive = no such curve, though single readings can be large; an effect the other way counts as inactive or inconclusive; note: potency is the fitted concentration of half-maximal effect; % of control where 0% means no effect; nearly all actives have a fitted effect of over 45% in size
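Readout: ATPlite luminescence (ATP level). Model: stable PC12, inducible Htt exon1 Q103-GFP. Inducer: tebufenozide, 100 nM final. Compounds: dose series. No G418 in medium.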
GoLoco inh red: inhibitors of human Gai1-RGS12 GoLoco interaction (red fluorophore); P63096; Gai1:RGS12 GoLoco peptide FP, rhodamine, 10 min; Potency, µM (top dose mostly 61.6 µM), for inactives: at the top dose activity, negative = inhibition, hits mostly inhibitors; 230,000 compounds, 0.44% hits; AID 880; active = well fitted inhibition curve with a large enough effect, not every such curve was filed as active; inactive = no such curve, though single readings can be large or run the other way; note: potency is the fitted concentration of half-maximal effect; % is set by controls: 0 for no effect and ±100 for the full control effect; nearly all actives have a fitted effect of over 30% in size
Target sequence (P63096 whole entry, looked up): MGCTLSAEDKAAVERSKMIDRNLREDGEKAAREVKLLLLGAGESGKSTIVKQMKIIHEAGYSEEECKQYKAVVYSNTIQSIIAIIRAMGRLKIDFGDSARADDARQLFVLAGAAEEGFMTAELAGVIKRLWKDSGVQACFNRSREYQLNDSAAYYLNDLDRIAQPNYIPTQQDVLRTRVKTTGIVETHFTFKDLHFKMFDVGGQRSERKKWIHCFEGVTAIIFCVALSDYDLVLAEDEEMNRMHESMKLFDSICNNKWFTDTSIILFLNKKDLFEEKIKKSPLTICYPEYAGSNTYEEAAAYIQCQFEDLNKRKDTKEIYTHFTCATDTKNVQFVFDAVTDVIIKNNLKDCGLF
ALDH1A1 block: ALDH1A1 (human) enzyme inhibition; 220,000 compounds, 7.3% hits; P00352; Potency, µM (series often up to 75.3 µM), inactives show at the highest dose activity, negative = inhibition, hits mostly inhibitors; AID 1030; Purified ALDH1A1, NADH fluorescence, propionaldehyde substrate;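 note: potency is the fitted concentration of half-maximal effect; plate controls were no enzyme wells and a reference inhibitor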
* = called active by the depositor; [ ] = dose if it differs, or a comment. Unless noted, calls come from the whole dose curve; as a rule, active = well fitted inhibition curve with a large enough effect (not every such curve was filed as active); inconclusive = small, poorly fitted or top-dose-only effect, or another doubt; inactive = no such curve, though single readings can be large or run the other way.

For c1ccc(-c2nn3c(Cn4nnc5ccccc54)nnc3s2)cc1 the results were PNC inhibitor 13, HttQ103 aggreg 4%, HPGD inh 10µM*, HTT cytoprotect 0%[10 µM], GoLoco inh red 3% and ALDH1A1 block 3.2µM*.
`O=C(COC(=O)Cc1ccc(S(=O)(=O)N2CCOCC2)s1)Nc1ccc2c(c1)OCO2` gave PNC inhibitor 5, HttQ103 aggreg 6%[9.22 µM], HPGD inh -12%, HTT cytoprotect -15%, GoLoco inh red 10% and ALDH1A1 block 20µM*.
CCn1c(Cc2ccccc2)nnc1SCC(=O)Nc1ccccc1O was read as HttQ103 aggreg 29%, GoLoco inh red 0% and ALDH1A1 block 8%.
`Cc1noc2ncc(C(=O)c3cc(F)ccc3O)cc12` gave PNC inhibitor 11, HttQ103 aggreg -9%, HPGD inh -18%, HTT cytoprotect -18%, GoLoco inh red 17% and ALDH1A1 block -1%.
COc1cc(NC(=O)c2cccs2)c(OC)cc1NC(=O)CCn1nnc2ccccc21 was read as PNC inhibitor 17, HttQ103 aggreg 3%, HTT cytoprotect -25%[10 µM] and ALDH1A1 block -14%.
For O=C(COC(=O)/C=C/c1ccco1)NCCc1ccccc1 the results were HttQ103 aggreg 3%, HTT cytoprotect 34%[10 µM], GoLoco inh red -3% and ALDH1A1 block inconclusive.
N/C(CN1CCCC1=O)=N\OC(=O)c1ccccc1Cl was read as PNC inhibitor -87*, HttQ103 aggreg 3%, HPGD inh -14%, HTT cytoprotect 14%[10 µM], GoLoco inh red -4% and ALDH1A1 block 17%.
C=CCn1c(SCc2cc([N+](=O)[O-])cc3c2OCOC3)nc2cc(C(=O)O)ccc2c1=O was read as HttQ103 aggreg -8%[9.22 µM], HTT cytoprotect -6%[10 µM], GoLoco inh red 5% and ALDH1A1 block 10µM*.
`COc1ccc(N=C/C=C2\C=C(c3ccccc3)OC(C)(C)O2)cc1` gave PNC inhibitor -15, HttQ103 aggreg inconclusive, HPGD inh -29%, HTT cytoprotect 20%[10 µM], GoLoco inh red 8% and ALDH1A1 block 2.2µM*.
CC(C)(C)c1cc(CNC2CS(=O)(=O)C[C@@H]2O)cc(C(C)(C)C)c1O (stereo not given in full) was read as PNC inhibitor 10, HttQ103 aggreg inconclusive, HPGD inh -3%, HTT cytoprotect -19%[0.074 µM], GoLoco inh red 3% and ALDH1A1 block 13µM*.
`COc1ccc(N2CCN(C(CNS(C)(=O)=O)c3ccco3)CC2)cc1` (stereo not given) gave HttQ103 aggreg 16%, HTT cytoprotect 29%, GoLoco inh red -2% and ALDH1A1 block inconclusive.
For N#Cc1ccccc1OCC(O)CS(=O)(=O)c1ccccc1 (stereo not given) the results were HttQ103 aggreg -14%[9.22 µM], HTT cytoprotect -21%, GoLoco inh red -6% and ALDH1A1 block 0%.
Screening CC1(C)OC(c2ccccc2)=C/C(=C/C=N/NC(=O)c2ccncc2)O1 returned HttQ103 aggreg 4%[9.22 µM], HTT cytoprotect -11%[10 µM], GoLoco inh red 39% and ALDH1A1 block inconclusive.
Nc1ccc(C23CC4CC(CC(CO)(C4)C2)C3)cc1 was read as PNC inhibitor 6, HttQ103 aggreg 14%, HPGD inh -9%, HTT cytoprotect -128%, GoLoco inh red -3% and ALDH1A1 block 11µM*.
O=C(NC1CCCC1)c1n[nH]c2ccccc12 was read as HttQ103 aggreg -3%, HTT cytoprotect -76%, GoLoco inh red -1% and ALDH1A1 block 2%.
`CCCCCCCCCC(=O)O[C@H](CC(=O)O)C[N+](C)(C)C` gave HPGD inh -5%, HTT cytoprotect -36%, GoLoco inh red 3% and ALDH1A1 block -1%.
For C/C(CC(=O)Nc1cccc(Cl)c1Cl)=N\NC(=O)c1ccccc1C the results were HttQ103 aggreg 10%[9.22 µM], HTT cytoprotect -6%[10 µM], GoLoco inh red 208% and ALDH1A1 block 8.9µM*.
O=[N+]([O-])c1cc(-c2nnc(Nc3ccc(O)cc3)c3ccccc23)ccc1N1CCOCC1 was read as PNC inhibitor -23, HttQ103 aggreg inconclusive, HPGD inh -9%, HTT cytoprotect 2%[10 µM], GoLoco inh red -6% and ALDH1A1 block inconclusive.
`Clc1cc(Cl)cc(C2=N[C@@H](Cc3ccccc3)CO2)c1` gave HPGD inh -2%, HTT cytoprotect -38%, GoLoco inh red -7%[88.7 µM] and ALDH1A1 block -6%.
For Cc1cc(C)c(NC(=O)NC(=O)C(Cl)(Cl)Cl)c(C)c1 the results were HttQ103 aggreg -9%, HTT cytoprotect 3%[10 µM], GoLoco inh red -13% and ALDH1A1 block 0%.
For COC(=O)NC(c1ccc2ccccc2c1)C(C(C)=O)C(=O)OC (stereo not given) the results were HTT cytoprotect -11%[10 µM] and ALDH1A1 block -4%[13.5 µM].
`C(=N\n1cnnc1)/c1cn(Cc2ccccc2)c2ccccc12` gave PNC inhibitor -5, HttQ103 aggreg 4%, HPGD inh -18%, HTT cytoprotect 4%, GoLoco inh red 6% and ALDH1A1 block 13µM*.
For COCCCN1C(=O)c2[nH]nc(-c3cc(C)cc(C)c3O)c2C1c1ccc(O)c(OC)c1 (stereo not given) the results were PNC inhibitor 15, HttQ103 aggreg 22%, HTT cytoprotect -13%[0.074 µM] and ALDH1A1 block -6%.
C/C(=N\Nc1ccc(F)cc1F)c1ccc(F)cc1 was read as PNC inhibitor 75, HttQ103 aggreg 4%, HPGD inh -7%, HTT cytoprotect 5%, GoLoco inh red 14% and ALDH1A1 block inconclusive.
For O=C(OCC#CCSc1nnc(-c2ccccc2)o1)c1cccs1 the results were PNC inhibitor 25, HttQ103 aggreg 18%, HPGD inh 16µM*, HTT cytoprotect -14%, GoLoco inh red 22% and ALDH1A1 block 20µM*.
CCOC(=O)C1CCCN(Cc2ccc3c(c2)OCO3)C1 (stereo not given) was read as PNC inhibitor 11, HttQ103 aggreg 17%, HPGD inh 6%, HTT cytoprotect -7%[0.074 µM], GoLoco inh red -14% and ALDH1A1 block 13µM*.
For C=CCN1C(=O)CSc2ccc(C(=O)NCc3cccs3)cc21 the results were HttQ103 aggreg -15%, HTT cytoprotect 3%[10 µM], GoLoco inh red -6% and ALDH1A1 block 8.9µM*.
O=C(Nc1nc2c(s1)CN(Cc1ccccc1)CC2)c1cccc(S(=O)(=O)N2CCc3ccccc32)c1 was read as PNC inhibitor 27, HttQ103 aggreg -15%, HPGD inh -20%, HTT cytoprotect -24%, GoLoco inh red 77% and ALDH1A1 block -14%.
For CC(=O)c1sc2nc(CSc3nnnn3-c3ccccc3)[nH]c(=O)c2c1C the results were HttQ103 aggreg -33%, GoLoco inh red 111% and ALDH1A1 block 25µM*.
